# Measurements taken from PubChem BioAssay.
# Activity calls are given as the source filed them. Unless noted, how the calls were made is not given here.
# Assays:
# [1] = tested on: Hepatitis C virus NS3 helicase; assay: HCV NS3 helicase inhibitors, primary screen, biochemical, fluorescence polarization, LOPAC1280 library (AID 687035; in the data active means inhibition above about 37%); settings: Purified HCV NS3 helicase, Cy5-dT15 ssDNA binding fluorescence polarization; stronger effect = higher value; concentration not given here
# [2] = Cy5 fluorescence quenching or enhancement artefacts, artefact control for HCV NS3 helicase inhibitor project, biochemical, LOPAC1280 (AID 687037); settings: Cy5-DNA-NS3h complex fluorescence interference counterscreen
# [3] = phospholipid biosynthesis inhibitors in animal cells, primary screen, cell-based, LOPAC library, screen 4 (AID 1347384); settings: phospholipid biosynthesis inhibition screen, at 10 µM
# [4] = LFS_MB_P medulloblastoma growth inhibition, cell-based, chromothripsis tumors, cisplatin or BGB combos (AID 1671449; in the data active means inhibition above about 80%;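 further: cells exposed for 96 hours; 0% = vehicle DMSO and 100% = killing by high DMSO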); settings: LFS_MB_P medulloblastoma cells
# [5] = HDN33 neuroblastoma growth inhibition, cell-based, chromothripsis tumors, cisplatin or BGB combos (AID 1671450; in the data active means inhibition above about 80%;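 further: cells exposed to compound for four days; 0% = vehicle DMSO and 100% = cell killing by high DMSO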); settings: HDN33 neuroblastoma cells, stronger effect = higher value
# [6] = LFS_MB_1R medulloblastoma cell growth inhibition, synergistic combos for chromothripsis tumors, cisplatin or BGB combos (AID 1671452; in the data active means inhibition above about 80%;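 further: cells exposed for 96 hours before readout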); settings: LFS_MB_1R medulloblastoma cells, stronger effect = higher value
# [7] = HTB85 osteosarcoma cell growth inhibition, synergistic combos for chromothripsis tumors, BGB or cisplatin IC20 combos (AID 1671453; in the data active means inhibition above about 80%;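 further: cells exposed for 96 hours before readout; 0% = vehicle DMSO and 100% = high DMSO killing control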); settings: HTB85 osteosarcoma cells, drug combinations, stronger effect = higher value
# [8] = CRL2098 osteosarcoma cell growth inhibition, synergistic combos for chromothripsis tumors, BGB or cisplatin IC20 combos (AID 1671454; in the data active means inhibition above about 80%;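 further: cells exposed for 96 h before readout; 0% = vehicle DMSO and 100% = killing by high DMSO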); settings: CRL2098 osteosarcoma cells, drug combinations, stronger effect = higher value
# [9] = HD-MB03 medulloblastoma cell growth inhibition, synergistic combos for chromothripsis tumors, BGB or cisplatin IC20 combos (AID 1671455; in the data active means inhibition above about 83%;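 further: 0% = vehicle DMSO and 100% = high DMSO as cytotoxic control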); settings: HD-MB03 medulloblastoma cells, stronger effect = higher value
# [10] = MDA-MB-436 breast carcinoma cell growth inhibition, synergistic combos for chromothripsis tumors, BGB or cisplatin combos (AID 1671458); settings: MDA-MB-436 breast carcinoma growth inhibition, drug combinations, stronger effect = higher value;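 further: cells exposed for 96 hours; 0% = vehicle DMSO and 100% = killing by high DMSO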
# [11] = growth inhibition of BT084 medulloblastoma cells, cell-based, ICGC_MB145, cisplatin and BGB IC40 combos (AID 1671461; in the data active means inhibition above about 80%;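 further: cells exposed to drugs for 96 hours; 0% = vehicle DMSO and 100% = high DMSO full killing control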); settings: drug combinations, stronger effect = higher value
# [12] = growth inhibition of RCMB18 medulloblastoma cells, cell-based, cisplatin and BGB IC40 combos (AID 1671462; in the data active means inhibition above about 80%;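 further: cells exposed to compound for four days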); settings: stronger effect = higher value
# [13] = growth inhibition of CRL1545 osteosarcoma cells, cell-based, cisplatin and BGB IC20 combos (AID 1671464; in the data active means inhibition above about 80%;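 further: cells exposed to compound for 96 hours before readout; 0% = vehicle DMSO and 100% = high DMSO killing control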); settings: stronger effect = higher value
# [14] = measured here: combination with BGB IC40, at 0.05 µM
# [15] = measured here: with BGB IC20 combination, at 0.5 µM
# [16] = measured here: with cisplatin IC20 combination, at 0.5 µM
# [17] = measured here: combination with cisplatin, at 0.5 µM
structure (smiles),measurement,setting,value
Nc1ncnc2nc(-c3ccc(N4CCOCC4)nc3)cc(-c3cccc(Br)c3)c12,inhibition,[1],-6% (inactive)
same,fluorescence ratio (interference),[2],0.9 (inactive)
O=Nc1c(-c2c(O)[nH]c3cc(Br)ccc23)[nH]c2ccccc12,inhibition,[1],2% (inactive)
same,fluorescence ratio (interference),[2],0.9 (inactive)
same,outcome,[3],active
O=c1ncccn1[C@@H]1O[C@H](CO)[C@@H](O)[C@H]1O,inhibition,"[4]; at 0.5 µM, stronger effect = higher value",94.5% (active)
same,inhibition,"[4]; measured here: combination with BGB IC20, at 0.005 µM",-19.6%
same,inhibition,"[4]; measured here: combination with BGB IC40, at 0.005 µM",-15.6%
same,inhibition,[4]; [14],-21.7%
same,inhibition,"[4]; measured here: combination with cisplatin, at 0.5 µM, stronger effect = higher value",116%
same,inhibition,"[4]; measured here: combination with cisplatin, at 5 µM, stronger effect = higher value",-26.6%
same,inhibition,"[5]; BGB combo, at 5 µM",-58.6%
same,inhibition,[5]; at 0.5 µM,-38.5% (inactive)
same,inhibition,"[5]; cisplatin combo, at 5 µM",-44.1%
same,inhibition,[5]; [15],-41.3%
same,inhibition,[5]; [16],-33.1%
same,inhibition,"[5]; single agent, at 5 µM",-32.1%
same,inhibition,[6]; at 0.5 µM,-27.9% (inactive)
same,inhibition,[6]; [14],-35.3%
same,inhibition,[6]; [17],-51%
same,inhibition,"[6]; measured here: combination with cisplatin, at 5 µM",-58.9%
same,inhibition,[7]; at 0.5 µM,-26.7% (inactive)
same,inhibition,"[7]; measured here: with BGB IC20, at 0.5 µM",-35%
same,inhibition,"[7]; measured here: with BGB IC20, at 5 µM",-20.6%
same,inhibition,"[7]; measured here: with cisplatin IC20, at 0.5 µM",-23.7%
same,inhibition,"[7]; measured here: with cisplatin IC20, at 5 µM",-31.4%
same,inhibition,"[7]; single agent, at 5 µM",-19.2%
same,inhibition,[8]; at 0.5 µM,-74.1% (inactive)
same,inhibition,"[8]; measured here: combination with BGB at IC20, at 0.5 µM",-48.3%
same,inhibition,"[8]; measured here: combination with cisplatin at IC20, at 0.5 µM",-120%
same,inhibition,[9]; at 0.5 µM,-21.4% (inactive)
same,inhibition,"[9]; measured here: combo with BGB at IC20, at 0.5 µM",-26.7%
same,inhibition,"[9]; measured here: combo with cisplatin at IC20, at 0.5 µM",-23%
same,inhibition,[10]; at 0.5 µM,-13.6% (inactive)
same,inhibition,"[10]; measured here: BGB combination, at 0.5 µM",-17.7%
same,inhibition,"[10]; measured here: BGB combination, at 5 µM",-15.1%
same,inhibition,"[10]; measured here: cisplatin combination, at 0.5 µM",-10.4%
same,inhibition,"[10]; measured here: cisplatin combination, at 5 µM",-7.02%
same,inhibition,[11]; at 0.5 µM,-5.93% (inactive)
same,inhibition,"[11]; cisplatin combination, at 0.5 µM",-27.2%
same,inhibition,"[11]; cisplatin combination, at 5 µM",-19.4%
same,inhibition,"[11]; measured here: BGB IC40 combination 0.05 uM, at 0.05 µM",-6.16%
same,inhibition,"[11]; single agent, at 5 µM",-11.2%
same,inhibition,[12]; at 0.5 µM,-16.2% (inactive)
same,inhibition,"[12]; cisplatin combo, at 5 µM",-19.8%
same,inhibition,"[12]; measured here: BGB IC40 combination, at 0.05 µM",3.99%
same,inhibition,[12]; [17],-35.7%
same,inhibition,"[12]; single agent, at 5 µM",-29.5%
same,inhibition,[13]; at 0.5 µM,-31.3% (inactive)
same,inhibition,[13]; [15],-27.5%
same,inhibition,[13]; [16],-35.4%
same,inhibition,"[13]; single agent, at 0.05 µM",-12.6%
same,inhibition,"[13]; single agent, at 5 µM",-36.3%
Oc1ccc(-c2nc(-c3ccc(F)cc3)c(-c3ccncc3)[nH]2)cc1,inhibition,[1],-3% (inactive)
same,fluorescence ratio (interference),[2],0.9 (inactive)
same,outcome,[3],inactive
COc1cc(SC)ccc1C(=O)N1CCC(Cc2ccccc2)CC1,inhibition,[1],1% (inactive)
same,fluorescence ratio (interference),[2],1 (inactive)
same,outcome,[3],inactive
CC(C)N(CCC(=O)c1ccc2ccccc2c1)Cc1ccccc1,inhibition,[1],-3% (inactive)
same,fluorescence ratio (interference),[2],0.9 (inactive)
same,outcome,[3],inactive
O=Nc1c(-c2c(O)[nH]c3ccccc23)[nH]c2ccccc12,inhibition,[1],0% (inactive)
same,fluorescence ratio (interference),[2],1 (inactive)
same,outcome,[3],active
Cc1ccc(S(=O)(=O)/C=C/C#N)cc1,inhibition,[1],0% (inactive)
same,fluorescence ratio (interference),[2],1 (inactive)
same,outcome,[3],inactive
Cc1cccc(C#Cc2ccccc2)n1,inhibition,[1],-1% (inactive)
same,fluorescence ratio (interference),[2],1 (inactive)
same,outcome,[3],inactive
